Screening data: PubChem BioAssay, National Center for Advancing Translational Sciences (NCATS)
Only some compounds are listed: those with a hit (about 2.4% of all), similar ones and a draw of the others.
POLK inh: inhibitors of human DNA polymerase kappa; Q9UBT6; purified Pol kappa, fluorescent DNA synthesis assay, 10 min; Potency, µM (doses to about 107 µM), usual class: inhibitors; 0.53% of 400,000 active; AID 588579
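Kinetic fluorescence readout at 0 and 10 min followed reaction start with substrate at 50 nM final. Beforehand, enzyme (10 nM Pol kappa) stood 15 min with compound at room temperature; buffer-only wells were negative controls.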
Pol beta inh: DNA polymerase beta (human) inhibition | AID 485314 | Pol beta primer extension/strand displacement, fluorescence kinetic | Potency, µM (highest dose often 114 µM), hits mostly inhibitors | 1.3% of 340,000 active | P06746
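Preincubation: enzyme (10 nM) with compound, 15 min, RT. Reaction: substrate added to 50 nM final. Reads: 0 and 10 min. Analysis: normalized, Hill fit.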
FEN1 inhibitor: human FEN1 inhibition. P39748. Recombinant FEN1 flap cleavage, fluorescence, 15 min. Potency, µM (doses to about 114 µM), actives largely listed as inhibitors. 0.35% of 390,000 active. AID 588795; note: nearly all actives have a fitted effect of over 65% in size
Target sequence (P39748 whole entry, looked up): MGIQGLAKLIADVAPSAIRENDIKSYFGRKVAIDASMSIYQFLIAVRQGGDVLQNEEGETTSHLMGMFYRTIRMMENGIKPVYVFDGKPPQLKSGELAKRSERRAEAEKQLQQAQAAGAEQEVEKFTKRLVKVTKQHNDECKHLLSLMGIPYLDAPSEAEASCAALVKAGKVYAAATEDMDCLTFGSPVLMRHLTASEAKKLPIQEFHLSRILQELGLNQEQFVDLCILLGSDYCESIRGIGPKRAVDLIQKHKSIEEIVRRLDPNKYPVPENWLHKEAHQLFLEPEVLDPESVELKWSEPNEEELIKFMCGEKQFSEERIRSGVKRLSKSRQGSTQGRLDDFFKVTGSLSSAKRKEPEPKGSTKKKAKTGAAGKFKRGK
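FEN1 at 10 nM preincubated with compounds 15 min at room temperature, then flap DNA substrate added at 50 nM final. Signal read at 0 and 15 min; concentration-response fitted with four-parameter Hill equation.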
Pol iota inh: blocks human DNA polymerase iota activity; Q9UNA4; Pol iota fluorescent replication assay, 10 min; Potency, µM (highest dose often 115 µM), usual class: inhibitors; 1% of 390,000 active
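Pol iota at 10 nM preincubated 15 min with compounds at room temperature; reaction started with fluorescent substrate, 50 nM final. Fluorescence read kinetically at 0 and 10 min; buffer-only wells as negative control.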
POLH inh: inhibitors of human DNA polymerase eta; Q9Y253; recombinant Pol eta, fluorescent DNA replication assay; Potency, µM (series often up to 114 µM), hits mostly inhibitors; 1.2% of 390,000 active; AID 588591
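Pol eta (10 nM) was preincubated with compounds for 15 min at room temperature, after which fluorescent replication substrate (50 nM final) was added to start the reaction. Fluorescence was read kinetically at 0 and 10 min.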
WRN helicase inh: inhibitors of human WRN helicase; WRN helicase unwinding, fluorescent forked duplex, kinetic; 0.46% of 360,000 active; Potency, µM (top dose mostly 114 µM), hits mostly inhibitors; AID 651768; note: nearly all actives have a fitted effect of over 55% in size
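WRN at 20 nM final preincubated with compound 15 min at room temperature; reaction started with 100 nM fluorophore/quencher forked duplex oligonucleotide and 2 mM ATP final. Unwinding followed kinetically by red fluorescence (ex 525, em 598 nm).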
A number is an active result; i = inactive; ? = inconclusive; nt = not tested or not shown; [ ] = dose if it differs, or a comment. Calls come from the whole dose curve; as a rule, active = well fitted curve in the direction sought with a large enough effect; inconclusive = small, poorly fitted or top-dose-only effect, or another doubt; inactive = no such curve, though single readings can be large; an effect the other way counts as inactive or inconclusive.

SMILES	POLK inh	Pol beta inh	FEN1 inhibitor	Pol iota inh	POLH inh	WRN helicase inh
CCOC(=O)c1c(C)oc2ccc(N(C(=O)Oc3ccccc3)S(=O)(=O)c3ccc(CC)cc3)cc12	i	i	?	i	i	nt
O=C(NCCN1CCOCC1)/C(=C/c1ccc(Cl)cc1)NC(=O)c1ccccc1	i	i	i	i	i	i
O=C(O)c1ccc(CSCc2ccccc2)o1	nt	nt	nt	nt	i	i
Cc1nc2cnc(Oc3cccc(Cl)c3)nc2n(Cc2ccc(F)cc2)c1=O	i	nt	nt	nt	nt	nt
O=[N+]([O-])c1ccc(/C=N/N=C/c2ccc([N+](=O)[O-])o2)o1	?	i	i	22µM	?	i
O=C(CNS(=O)(=O)c1c(Cl)cccc1Cl)OCC(=O)c1ccc[nH]1	?	?	i	16µM	45µM	i[11.6 µM]
CCOP(=O)(c1ccccc1)C1(C#N)CC1 (stereo not given)	i	i	i	i	i	i
N[C@@H](C(=O)O)c1ccc(O)c(C(=O)O)c1	i	nt	50µM	?	nt	nt
C=C(NC(=O)C(=C)NC(=O)c1csc(C2=NC3c4csc(n4)C4NC(=O)c5csc(n5)C(C(C)(O)C(C)O)NC(=O)C5CSC(=N5)/C(=C/C)NC(=O)C(C(C)O)NC(=O)c5csc(n5)C3(CC2)NC(=O)C(C)NC(=O)C(=C)NC(=O)C(=C)NC(=O)C(C(C)C)NC2C=Cc3c(C(C)O)cc(nc3C2O)C(=O)OC4C)n1)C(N)=O (stereo not given)	i	nt	i	22µM	?	?
Cc1cc2nc(-c3cccc(NC(=O)COc4ccc(C(C)C)cc4)c3)oc2cc1C	i	i	i	i	i	nt
O=C(O)C1Cc2ccccc2CN1S(=O)(=O)c1ccc2ccccc2c1 (stereo not given)	i	i	i	?	5.62µM	i[11.6 µM]
O=c1cc(-c2ccccc2O)oc2cc(O)ccc12	i	nt	nt	nt	nt	nt
CC(C)CC(C(=O)Nc1oc(-c2ccco2)c(-c2ccco2)c1C#N)N1C(=O)c2ccccc2C1=O (stereo not given)	?	32µM	i	?	20µM	?
Cc1ccc(S(=O)(=O)N(CC(O)Cn2c3ccccc3c3ccccc32)c2cccc(C(=O)N(C)C)c2)cc1 (stereo not given)	79µM	i	89µM	89µM	i	nt
Cc1cc(O)c(C=O)c2c1C(=O)Oc1c(COC(=O)/C=C/C(=O)O)c(O)c(C(=O)O)c(C)c1O2	3.5µM	nt	nt	nt	nt	nt
COc1ccc(C(=O)Nc2cccc(/C=C(\CCC(=O)O)c3nc4ccccc4s3)c2)cc1	?	?	?	?	56µM	i[11.6 µM]
COC(=O)c1cn(CCOc2ccccc2OC)c2ccccc12	i	i	i	i	?	i
CSc1ccc(/C=C/C(=O)NC(=O)c2ccccc2O)cc1	i	35µM	i	?	i	i
O=C(N/N=C/c1ccc(Cl)cc1Cl)c1ccc2nc[nH]c2c1	i	16µM	i	i	i	i
Cc1nc(-c2cccc(NC(=O)Nc3ccc([N+](=O)[O-])cc3)c2)no1	i	?	i	i	i	nt
COc1ccc(C(C)NC(=O)CN(c2cc(OC)ccc2OC)S(=O)(=O)c2ccccc2)cc1 (stereo not given)	i	20µM	i	?	?	nt
COc1ccc(C2COc3cc(O)ccc3C2)c(OC)c1O (stereo not given)	i	nt	i	79.4µM	i	i
Cc1ccc2nc(N)[nH]c(=O)c2c1Sc1ccncc1	i[19.4 µM]	nt	nt	nt	nt	nt
N=C1/C(=C/c2coc3ccccc3c2=O)C(=O)N=C2SC(c3ccco3)=NN12	?	i	31.6µM	?	3.16µM	39.8µM
CCOc1ccc(S(=O)(=O)NCC(c2ccc(N(C)C)cc2)N2CCCC2)cc1 (stereo not given)	i	i	i	i	i	nt
SMILES	POLK inh	Pol beta inh	FEN1 inhibitor	Pol iota inh	POLH inh	WRN helicase inh
COc1cccc(/C=N/NC(=O)c2ccc3nc[nH]c3c2)c1	i	?	i	i	i	i
CCc1ccc(/C=C2\SC(=S)N(CCCC(=O)Nc3ccccc3C(=O)O)C2=O)cc1	i	?	i	71µM	?	?
O=C(O)c1ccc(Cn2ccc3ccccc32)o1	i	?	i	i	44.7µM	i
CCOc1ccc(NC(=S)Nc2ccc3nsnc3c2)cc1	i	?	i	10µM	22µM	i[11.6 µM]
Cc1ccc2c(c1)c1c(c(=O)n(-c3cccc(Cl)c3)c(=O)n1CC(=O)c1ccc(Cl)cc1)n2C	i	i	i	79.4µM	i	nt
CN(C)c1ncc2nc(-c3ccc(Cl)cc3)c(=O)n(C)c2n1	i	nt	nt	nt	nt	nt
O=C(Nc1nnc(S(=O)(=O)N2CCc3ccccc32)s1)c1cccc(Cl)c1	i	i	i	i	89.1µM	nt
O=C(N/N=C/c1cccnc1)c1ccc(NC(=O)c2cccc(Cl)c2)cc1	i	8.9µM	i	?	?	i
Cc1ccc(C)c(NC(=O)C(Cc2ccccc2)N2Cc3ccccc3C2=O)c1 (stereo not given)	i	i	i	i	i	nt
CC(C)OC(=O)c1c2c(n3ccccc13)C(=O)c1ccccc1C2=O	i	i	?	i	?	89µM
COc1ccc(C(=O)O)c(O)c1OC	i	nt	nt	nt	nt	nt
CCOc1ccc2[nH]c3c(NCCN(C)C)ncnc3c2c1	nt	56µM	nt	nt	nt	nt
CCOC(=O)c1ccc(Nc2ncccc2[N+](=O)[O-])cc1	i	i	i	i	i	i
CN1C2C=C3C(C#N)=C(N)C(C#N)(C#N)[C@@H](c4cccc(F)c4)[C@@H]3C1CC2 (stereo not given in full)	i	i	i	20µM	i	i
Cc1ccc(OCC(=O)OCc2cc(=O)n3nc(-c4cccs4)sc3n2)cc1C	i	?	i	?	i	nt
COc1ccccc1/C=C1\SC(=S)N(C(C(=O)O)c2ccccc2)C1=O (stereo not given)	i	i	i	i	i	i
O=C(/C=C/c1ccc(Cl)cc1)NC(=S)Nc1ccccc1C(=O)O	i	?	i	?	56µM	i[11.6 µM]
CC(=C/c1ccccc1)/C=N/NC(=O)c1ccc2nc[nH]c2c1	i	32µM	i	i	i	i
COc1ccc(CN(Cc2ccccc2)C(=O)c2ccco2)cc1COc1ccc(NC(C)=O)cc1	i	nt	i	i	nt	nt
O=C(N/N=C/c1ccc([N+](=O)[O-])o1)c1ccc2c(c1)OCO2	i	40µM	i	?	i	i
CC(C)(C)NC(=O)COC(=O)c1cc(F)c(F)cc1Cl	i	i	i	i	i	i
N#Cc1ccc(CSc2nnc(NC(=O)C3CC(=O)N(c4ccc5c(c4)OCCO5)C3)s2)cc1 (stereo not given)	i	8.91µM	i	i	i	i
O=C(C[N+]12CN3CN(CN(C3)C1)C2)c1ccc(Cl)cc1	i	nt	i	i	nt	nt
OCc1cc2c(cn1)[nH]c1ccccc12	i[19.4 µM]	nt	nt	nt	nt	nt
